Source: PubChem BioAssay (NCI)
Compounds without any hit were thinned out: in the full panel of roughly 83,000, 20% have a hit.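 Growth was measured after 48 h exposure to one concentration of compound in 96-well plates. Values under 10 count as active.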 Unmarked numbers belong to inactive results. Active and inactive are the calls of the source.

Assays:
Assay in all cases: NCI-60 one-dose screen, 48 h (100 = growth as untreated, 0 = no growth, -100 = all killed)
Conditions in all cases: 10 µM unless noted
SR leukemia = test system: SR leukemia
RPMI-8226 leukemia = test system: RPMI-8226 leukemia
OVCAR-8 ovarian = test system: OVCAR-8 ovarian
OVCAR-5 ovarian = test system: OVCAR-5 ovarian
OVCAR-4 ovarian = test system: OVCAR-4 ovarian
SK-OV-3 ovarian = test system: SK-OV-3 ovarian
IGROV1 ovarian = test system: IGROV1 ovarian
OVCAR-3 ovarian = test system: OVCAR-3 ovarian
HS 578T breast = test system: HS 578T breast
NCI/ADR-RES ovarian = test system: NCI/ADR-RES ovarian

Row | Structure (SMILES) | growth (SR leukemia) | growth (RPMI-8226 leukemia) | growth (OVCAR-8 ovarian) | growth (OVCAR-5 ovarian) | growth (OVCAR-4 ovarian) | growth (SK-OV-3 ovarian) | growth (IGROV1 ovarian) | growth (OVCAR-3 ovarian) | growth (HS 578T breast) | growth (NCI/ADR-RES ovarian)
1 | Cc1cccnc1NC(=S)Nc1ncccc1C | 88.5% | 80.9% | 99.3% | 124% | 134% | -65.6% (active) | 103% | 100% | 111% | 117%
2 | Brc1ccc2[nH]cc(-c3nonc3-c3c[nH]c4ccccc34)c2c1 | 28.1% | 48.7% | 47% | 48.9% | 46.1% | 60.5% | 43.6% | 45.4% | 52.8% | 42.6%
3 | O=C1NCCC12CCN(c1c(Cl)cncc1-c1ccc(O)cc1)CC2 | 94.3% | 85.5% | 89.1% | 83.6% | 105% | 85.4% | 69.2% | 104% | 101% | 91.8%
4 | Clc1ccc(Sc2cnc(-c3ccccc3)o2)cc1 | 90% | 89.7% | 99.2% | 98.8% | 95.8% | 101% | 97% | 97.5% | 99.1% | 108%
5 | Cc1c(-c2nc3ccc(F)cc3c(=O)[nH]2)c2ccccc2n1C | 11.3% | 40.9% | 46.9% | 79.4% | 59.4% | 43.2% | 38.9% | 10.3% | 3.2% (active) | 21.9%
6 | CC1(c2ccccc2O)NN=C(/N=C/c2cccc([N+](=O)[O-])c2)N1C(Cc1c[nH]c2ccccc12)C(=O)O (stereo not given) | 87.7% | 81.3% | 88.7% | 106% | 90.2% | 61.3% | 62% | 95% | 95.8% | 97.1%
7 | O=c1oc2ccc([N+](=O)[O-])cc2cc1Br | 85% | 107% | 100% | 109% | 109% | 106% | 119% | 111% | 106% | 108%
8 | COC1=CC(c2ccc[nH]2)=N/C1=C\c1[nH]c(C)c(C(=O)OCc2ccccc2)c1C | 9.69% (active) | -18% (active) | -26.6% (active) | -38.5% (active) | -36.5% (active) | 7.66% (active) | -33.1% (active) | -66% (active) | -37% (active) | 0.894% (active)
9 | O=C(c1ccc(Cl)cc1)N1CCN(c2ccnc3cc(Cl)ccc23)CC1 | 122% | 75.9% | 87.3% | 93% | 70.7% | 93.6% | 92.9% | 100% | 99.3% | 87.7%
10 | OCCCC1CCN(C(Cc2ccccc2)c2ccccc2)CC1 (stereo not given) | 120% | 98.3% | 98.5% | 60.2% | 92.3% | 84.9% | 96.8% | 89.2% | 101% | 93.9%
11 | CC1=C(Nc2ccc(N3CCN(C)CC3)cc2)C(=O)c2cncnc2C1=O | 26.2% | 41.8% | 2.2% (active) | 71.7% | -98.1% (active) | 111% | 1.56% (active) | -34.8% (active) | 126% | 18.1%
12 | CCOC(=O)c1c2c(n3ccc(C)cc13)C(=O)c1ccccc1C2=O | 84.8% | 98% | 86.1% | 109% | 101% | 103% | 78% | 88.2% | 93.3% | 95%
13 | Oc1c(Cl)cc(Cl)cc1/C=N/Nc1nnc(N/N=C/c2cc(Cl)cc(Cl)c2O)c2ccccc12 | 3.92% (active) | 0.393% (active) | 17.4% | 40.4% | 8.13% (active) | 29.3% | 13.1% | 14.1% | 31.6% | 1.78% (active)
14 | Fc1cccc(CNc2c3ccccc3nc3ccccc23)c1F | 38.2% | 52.9% | 50.8% | 73.3% | 49.9% | 75.8% | 52.7% | 86.1% | 87% | 48.5%
15 | C=CCn1c(SCC(=O)Nc2ccc(C(=O)/C=C/c3cc4cc(OC)ccc4nc3Cl)cc2)nnc1-c1ccc(Br)cc1 | 58.4% | -19.8% (active) | 79.8% | 99.2% | 84.8% | 95.7% | 78.4% | 97.4% | 89.2% | 92.3%
16 | N#C/C(=C\c1ccc(Br)cc1)n1nnc2ccc(F)cc21 | -11.9% (active) | -35.4% (active) | 7.38% (active) | 3.03% (active) | 24.9% | 51.6% | -31.2% (active) | -45.3% (active) | 3.56% (active) | 1.62% (active)
17 | O=C(OCc1ccc2c(Cl)cc(Cl)c(O)c2n1)n1cncn1 | 23.1% | 32.9% | 20.7% | 81.8% | 25.1% | 39% | 32.9% | 30.7% | 67.4% | 5.53% (active)
18 | CCOC(=O)c1cc2c(=O)oc3ccccc3c2oc1=O | -26% (active) | 84.7% | 102% | 100% | 96.4% | 102% | 103% | 112% | 100% | 112%
19 | COc1cccc([C@H]2c3[nH]c4ccccc4c3C[C@H]3C(=O)N(CCCCCCC(=O)NO)CC(=O)N23)c1 | 4.26% (active) | 14.6% | 65.6% | 62.1% | 62% | 77.1% | 64.4% | 64.7% | 59.6% | 91.1%
20 | COc1cc(OC)c2sc(-c3ccc(-n4cncc4-c4ccc(OC)c(OC)c4)cc3)nc2c1 | 50.7% | 33.3% | 71% | 79.5% | 52.9% | 84.8% | 67.2% | 43.7% | 75.5% | 56.4%
21 | COc1ccc(-c2cn(-c3cc(OC)c(OC)c(OC)c3)c(=O)n2C(C)=O)cc1 | 22.2% | 95.9% | 94.5% | 84.5% | 84.9% | 104% | 77.7% | 109% | 93.4% | 98.5%
22 | CSc1nc2sc3c(c2c(=O)n1-c1ccc([N+](=O)[O-])cc1)CCCCC3 | 85.4% | 99.4% | 73% | 87.8% | 82.4% | 69.5% | 84.8% | 103% | 82.3% | 89.6%
23 | Cc1ccc2c(n1)C(=O)c1[nH]c3ccccc3c1C2=O | 39.8% | 46.9% | 53% | 67.9% | 22.2% | 85.6% | 33.8% | -5.11% (active) | 69.2% | 58.6%
24 | C/C(=N/O)c1ccc(F)cc1 | 68% | 85.5% | 86.5% | 80.1% | 95.3% | 85.2% | 84.5% | 132% | 95.6% | 77.7%
25 | Cn1c(=O)c2c(nc(NC3=NS(=O)(=O)c4ccccc43)n2CC(=O)N2CCc3ccccc32)n(C)c1=O | 124% | 108% | 98.9% | 101% | 107% | 101% | 94.7% | 110% | 97% | 91.8%
26 | Cc1cc2c([nH]1)CSc1cc(S(=O)(=O)c3ccccc3)c(=O)[nH]c1-2 | 12.8% [100 µM] | 21.3% [100 µM] | 24.3% [100 µM] | 69.9% [100 µM] | 43.1% [100 µM] | 22% [100 µM] | 42.6% [100 µM] | -15.6% [100 µM] (active) | 47.5% [100 µM] | 15.7% [100 µM]
27 | CCN(CC)CCOc1ccc(-c2c(-c3ccccc3)c(=O)oc3ccccc23)cc1 | 93.6% | 90.9% | 90.6% | 95.6% | 94.2% | 79.1% | 95.5% | 104% | 71.2% | 84.8%
